Where “and” joins values, the source holds several entries; their conditions need not be identical. Equal values may be shown once. More than one record can exist for a structure, and the calls need not agree. Calls of active or inactive are those of the source. Unless noted, the call rests on the fitted dose curve; in most records, active means well fitted curve in the direction sought with a large enough effect in the repeat runs; inconclusive means weak or mixed curves; inactive means no such curve, though single readings can be large; an effect the other way counts as inactive or inconclusive.

This passage reports Potency results from PubChem BioAssay (Tox21).

Experiment [1] in a line: qHTS assay to identify small molecule antagonists of the thyroid receptor (TR) signaling pathway - cell viability counter screen (AID 743064). Further: nearly all actives have a fitted effect of over 50% in size. Further: potency means the concentration at half of the fitted maximal effect. An outline of the steps:
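GH3.TRE-Luc rat pituitary cells carrying a TRE-luciferase reporter were treated with compound plus 1 nM T3 (final) for 23.5 h at 37 °C. Viability was then read in the same wells by CellTiter-Fluor fluorescence after a further 30 min.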
(In general: Quantitative high-throughput screening tests each substance at several concentrations.)

Experiment [2] can be described thus: qHTS assay to identify small molecule antagonists of the thyroid receptor (TR) signaling pathway (AID 743065). Further: nearly all actives have a fitted effect of over 55% in size. Further: potency means the concentration at half of the fitted maximal effect. An outline of the steps: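 GH3.TRE-Luc rat pituitary cells (two TREs driving luciferase) were dosed with compound, then stimulated with 1 nM T3 (final) for 23.5 h at 37 C. ONE-Glo luminescence was the read-out, with CellTiter-Fluor fluorescence as the cytotoxicity counter-screen.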

Experiment [3] deals with thyroid hormone receptor (rat, GH3 cells). Put plainly: qHTS assay to identify small molecule agonists of the thyroid receptor (TR) signaling pathway (AID 743066; calls by dose curve).
Experiment [4] addresses Estrogen receptor (Homo sapiens) (UniProt P03372). Put plainly: qHTS assay to identify small molecule antagonists of the estrogen receptor alpha (ER-alpha) signaling pathway (AID 743069; active means well fitted curve in the direction sought with a large enough effect in the signal ratio in the repeat runs, not every such curve was filed as active; inconclusive means weak or mixed curves, or effect the other way; inactive means no such curve, though single readings can be large or run the other way; the % refers to the signal ratio; further: potency means the concentration at half of the fitted maximal effect). An outline of the steps:
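Reporter cells (ER-alpha-bla, HEK293 background) are conditioned overnight in stripped-serum medium (2% charcoal-stripped FBS). Compound and 17beta-estradiol exposure runs 18 hr at 37C, 5% CO2.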

A short description of experiment [5]: qHTS assay to identify small molecule antagonists of the estrogen receptor alpha (ER-alpha) signaling pathway - cell viability counter screen (AID 743074; calls by dose curve;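 further: HEK293 cells carrying ER-alpha-UAS-bla reporter stimulated with 17beta-estradiol; nearly all actives have a fitted effect of over 45% in size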; further: potency means the concentration at half of the fitted maximal effect).
Experiment [6] addresses Estrogen receptor (Homo sapiens) (UniProt P03372). As to the kind of experiment: qHTS assay to identify small molecule agonists of the estrogen receptor alpha (ER-alpha) signaling pathway (AID 743075; calls by dose curve;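 further: HEK293 GripTite cells with ER-alpha and UAS-driven beta-lactamase reporter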; further: potency means the concentration at half of the fitted maximal effect).
Experiment [7] shares this target. As to the kind of experiment: qHTS assay to identify small molecule agonists of the estrogen receptor alpha (ER-alpha) signaling pathway using the BG1 cell line (AID 743079). Further: nearly all actives have a fitted effect of over 20% in size. Further: potency means the concentration at half of the fitted maximal effect.
Experiment [8] can be described thus: qHTS assay to identify small molecule antagonists of the estrogen receptor alpha (ER-alpha) signaling pathway using the BG1 cell line (AID 743080; calls by dose curve;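 further: BG1 cells stimulated with 17beta-estradiol alongside compound; series mostly up to about 70 µM; nearly all actives have a fitted effect of over 25% in size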). The essentials: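 BG1Luc4E2, endogenous ER-alpha, 4xERE-luc; 5 d charcoal-stripped FBS, phenol red free; 24 h plating; cpd + 17beta-estradiol 21.5 h, 37 C/5% CO2; CellTiter-Fluor viability 30 min, then ONE-Glo luciferase 30 min RT.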

A further experiment concerns the target Aromatase (Homo sapiens) (UniProt P11511). As to the kind of experiment: qHTS assay to identify aromatase inhibitors (AID 743083). Further: nearly all actives have a fitted effect of over 55% in size. Further: potency means the concentration at half of the fitted maximal effect.
A short description of experiment [9]: qHTS assay to identify aromatase inhibitors - cell viability counter screen (AID 743084).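 Further: cells stimulated with testosterone during compound exposure; nearly all actives have a fitted effect of over 55% in size.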 Further: potency means the concentration at half of the fitted maximal effect.
The target of experiment [10] is Aryl hydrocarbon receptor (Homo sapiens) (UniProt P35869). As to the kind of experiment: qHTS assay to identify small molecule that activate the aryl hydrocarbon receptor (AhR) signaling pathway (AID 743085). Further: nearly all actives have a fitted effect of over 15% in size. Further: potency means the concentration at half of the fitted maximal effect.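 On activation: HG2L7.5c1 human HepG2 liver cells with stably integrated DRE-driven firefly reporter; series mostly up to about 70 µM.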 The essentials:
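HepG2 cells (HG2L7.5c1) stably carrying a firefly luciferase reporter driven by 20 dioxin responsive elements were exposed to compound for 24 h at 37C after a 5 h settling period; luminescence rise (ONE-Glo) indicated activation.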

Experiment [11] in a line: qHTS assay to identify small molecule that activate the aryl hydrocarbon receptor (AhR) signaling pathway - cell viability counter screen (AID 743086). Further: nearly all actives have a fitted effect of over 45% in size. Further: potency means the concentration at half of the fitted maximal effect. An outline of the steps: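 HepG2-AhR-luc (HG2L7.5c1) cells, 4000/well, treated 24 h at 37 C with compound; viability measured as CellTiter-Fluor fluorescence after 30 min in the same wells as the luciferase read.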
The target of experiment [12] is Peroxisome proliferator-activated receptor gamma (Homo sapiens) (UniProt P37231). As to the kind of experiment: qHTS assay to identify small molecule agonists of the peroxisome proliferator-activated receptor gamma (PPARg) signaling pathway (AID 743094; active means well fitted activation curve with a large enough effect in the signal ratio in the repeat runs, not every such curve was filed as active; inconclusive means weak or mixed curves, or effect the other way; inactive means no such curve, though single readings can be large or run the other way; the % refers to the signal ratio). The essentials:
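Quantitative HTS agonist mode: stable HEK293H line with UAS-beta-lactamase reporter under PPARg control, 17 h compound exposure at 37C, fluorescence after 1 h FRET substrate loading at room temperature.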

Experiment [13] in a line: qHTS assay to identify small molecule antagonists of the estrogen receptor alpha (ER-alpha) signaling pathway using the BG1 cell line - cell viability counter screen (AID 743081).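 Further: compound given together with 17beta-estradiol as the ER stimulus; series mostly up to about 70 µM; nearly all actives have a fitted effect of over 45% in size.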
Experiment [14] deals with Peroxisome proliferator-activated receptor gamma (Homo sapiens) (UniProt P37231). As to the kind of experiment: qHTS assay to identify small molecule antagonists of the peroxisome proliferator-activated receptor gamma (PPARg) signaling pathway (AID 743191; calls by dose curve; further: series mostly up to about 63 µM; nearly all actives have a fitted effect of over 30% in size). An outline of the steps:
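GeneBLAzer PPARg UAS-bla HEK293H cells, 5 h post-plating, exposed to compounds 17 h at 37C. LiveBLAzer B/G FRET substrate added for 1 h at room temperature; beta-lactamase reporter read by fluorescence intensity.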

Experiment [15] in a line: qHTS assay to identify small molecule antagonists of the peroxisome proliferator-activated receptor gamma (PPARg) signaling pathway - cell viability counter screen (AID 743194). Further: nearly all actives have a fitted effect of over 55% in size. An outline of the steps: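 Cytotoxicity counter screen in PPARg-bla HEK293H cells, same wells as reporter assay. Compounds plus 50 nM rosiglitazone (final) for 17 h at 37 C, then viability read by CellTiter-Glo luminescence.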

A short description of experiment [16]: qHTS assay for small molecule agonists of the antioxidant response element (ARE) signaling pathway - cell viability counter screen (AID 743203; calls by dose curve; further: nearly all actives have a fitted effect of over 55% in size). An outline of the steps: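 Seeded at 2,000 cells/well, ARE-bla HepG2 cells were incubated 5 hrs before compound addition. After 16 hrs of treatment at 37C with 5% CO2, CellTiter-Glo reagent was added and luminescence read 30 min later.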

A short description of experiment [17]: qHTS assay for small molecule activators of the heat shock response signaling pathway - cell viability counter screen (AID 743209). Further: potency means the concentration at half of the fitted maximal effect; nearly all actives have a fitted effect of over 50% in size. An outline of the steps: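 First, HSE-bla HeLa cells were seeded at 1500 cells/well and kept overnight at 37 C. Next, compounds were pinned in and incubated 5 h. After the FRET substrate step, CellTiter-Glo was added and luminescence read 30 min later.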

Experiment [18] can be described thus: qHTS assay for small molecule agonists of the antioxidant response element (ARE) signaling pathway (AID 743202; active means well fitted activation curve with a large enough effect in the signal ratio in the repeat runs, not every such curve was filed as active; inconclusive means weak or mixed curves, or effect the other way; inactive means no such curve, though single readings can be large or run the other way; the % refers to the signal ratio; further: potency means the concentration at half of the fitted maximal effect). The essentials: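 Agonist mode reporter screen: HepG2 cells with ARE-controlled beta-lactamase are incubated with test compounds for 16 h at 37 C, and beta-lactamase activity is measured as fluorescence of cleaved B/G FRET substrate.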

Sequence of Peroxisome proliferator-activated receptor gamma (Homo sapiens) (P37231 whole entry, looked up): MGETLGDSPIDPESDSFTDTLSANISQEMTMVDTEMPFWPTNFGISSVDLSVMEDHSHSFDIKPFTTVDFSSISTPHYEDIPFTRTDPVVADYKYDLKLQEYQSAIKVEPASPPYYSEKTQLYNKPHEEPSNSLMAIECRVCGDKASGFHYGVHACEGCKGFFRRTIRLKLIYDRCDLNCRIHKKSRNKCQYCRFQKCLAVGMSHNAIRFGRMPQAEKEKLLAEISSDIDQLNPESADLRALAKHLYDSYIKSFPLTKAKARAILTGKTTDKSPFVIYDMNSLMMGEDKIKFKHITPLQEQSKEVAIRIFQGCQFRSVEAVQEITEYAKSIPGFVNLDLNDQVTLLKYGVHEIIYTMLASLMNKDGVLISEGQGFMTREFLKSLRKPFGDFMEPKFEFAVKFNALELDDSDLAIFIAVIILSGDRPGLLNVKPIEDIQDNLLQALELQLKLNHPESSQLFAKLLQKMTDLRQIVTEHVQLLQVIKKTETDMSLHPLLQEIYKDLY
Sequence of Estrogen receptor (Homo sapiens) (P03372 whole entry, looked up): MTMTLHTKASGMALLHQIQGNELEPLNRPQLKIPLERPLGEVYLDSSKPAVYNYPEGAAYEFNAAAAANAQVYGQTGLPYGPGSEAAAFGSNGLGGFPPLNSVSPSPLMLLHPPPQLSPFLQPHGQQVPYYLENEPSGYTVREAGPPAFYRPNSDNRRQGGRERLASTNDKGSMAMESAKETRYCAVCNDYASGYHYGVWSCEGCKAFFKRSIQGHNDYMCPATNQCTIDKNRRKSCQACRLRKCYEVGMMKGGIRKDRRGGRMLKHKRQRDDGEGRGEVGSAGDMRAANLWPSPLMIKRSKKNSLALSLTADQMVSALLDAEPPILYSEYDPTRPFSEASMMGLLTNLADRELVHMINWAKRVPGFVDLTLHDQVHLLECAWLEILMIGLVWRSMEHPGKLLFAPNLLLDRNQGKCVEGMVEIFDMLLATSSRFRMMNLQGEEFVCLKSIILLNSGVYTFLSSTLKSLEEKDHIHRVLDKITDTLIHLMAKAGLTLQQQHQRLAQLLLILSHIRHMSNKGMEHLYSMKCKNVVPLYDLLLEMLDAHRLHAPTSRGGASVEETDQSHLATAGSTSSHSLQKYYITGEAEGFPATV
Sequence of Aromatase (Homo sapiens) (P11511 whole entry, looked up): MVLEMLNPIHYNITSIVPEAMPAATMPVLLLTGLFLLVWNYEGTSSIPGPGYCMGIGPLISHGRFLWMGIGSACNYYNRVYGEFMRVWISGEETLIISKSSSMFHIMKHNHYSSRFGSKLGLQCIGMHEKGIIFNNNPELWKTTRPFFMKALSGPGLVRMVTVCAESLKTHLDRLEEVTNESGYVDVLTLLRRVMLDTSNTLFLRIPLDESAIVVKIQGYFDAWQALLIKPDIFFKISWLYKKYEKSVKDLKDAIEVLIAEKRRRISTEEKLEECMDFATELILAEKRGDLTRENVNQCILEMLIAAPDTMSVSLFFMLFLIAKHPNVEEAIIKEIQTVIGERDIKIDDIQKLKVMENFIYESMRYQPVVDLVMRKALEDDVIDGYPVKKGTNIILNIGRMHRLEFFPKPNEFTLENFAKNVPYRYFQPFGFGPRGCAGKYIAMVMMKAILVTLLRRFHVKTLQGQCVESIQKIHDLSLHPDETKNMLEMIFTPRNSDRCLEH
Sequence of Aryl hydrocarbon receptor (Homo sapiens) (P35869 whole entry, looked up): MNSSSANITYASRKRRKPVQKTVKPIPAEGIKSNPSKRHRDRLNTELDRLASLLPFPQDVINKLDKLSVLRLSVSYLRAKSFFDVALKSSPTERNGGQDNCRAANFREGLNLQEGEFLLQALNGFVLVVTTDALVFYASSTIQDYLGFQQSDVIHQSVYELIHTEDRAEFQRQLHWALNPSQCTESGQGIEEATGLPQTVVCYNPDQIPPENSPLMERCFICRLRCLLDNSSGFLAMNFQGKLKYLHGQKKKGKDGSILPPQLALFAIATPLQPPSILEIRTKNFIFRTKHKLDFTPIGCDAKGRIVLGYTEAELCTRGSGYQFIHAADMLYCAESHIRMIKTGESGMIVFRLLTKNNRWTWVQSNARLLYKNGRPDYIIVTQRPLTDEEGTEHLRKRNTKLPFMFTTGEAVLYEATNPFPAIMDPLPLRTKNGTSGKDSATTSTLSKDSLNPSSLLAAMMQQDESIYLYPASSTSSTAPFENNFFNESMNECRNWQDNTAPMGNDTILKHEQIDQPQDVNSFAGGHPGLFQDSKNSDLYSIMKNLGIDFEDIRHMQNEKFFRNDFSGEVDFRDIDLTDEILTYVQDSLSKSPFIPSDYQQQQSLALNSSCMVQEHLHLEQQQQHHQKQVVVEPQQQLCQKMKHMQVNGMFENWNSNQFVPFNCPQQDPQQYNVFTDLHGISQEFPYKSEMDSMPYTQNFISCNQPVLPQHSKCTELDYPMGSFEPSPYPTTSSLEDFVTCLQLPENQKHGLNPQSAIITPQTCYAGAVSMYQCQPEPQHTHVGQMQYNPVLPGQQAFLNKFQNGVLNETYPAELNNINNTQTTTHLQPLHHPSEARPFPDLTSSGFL

With `CCCCCCCCCCCCCC(=O)OCC(COP(=O)([O-])OCC[N+](C)(C)C)OC(=O)CCCCCCCCCCCCC` (stereo not given), the Potency result in experiment [1], in [2], in experiment [3], in experiment [4], in experiment [5] and in [6] was “inactive” each time. Besides, the Potency result (in experiment [7]; in [8]; with Aromatase (Homo sapiens); in experiment [9]; in experiment [10]; in experiment [11]) was “inactive” each time. Besides, the Potency result in [12] is “inactive”.
On to `C[Se]CC[C@H](N)C(=O)O`, for which the Potency result in experiment [1], in [2], in experiment [3], in [4], in experiment [5] and in experiment [6] was “inactive” each time. Further, the Potency result (in experiment [7]; in the experiment with Aromatase (Homo sapiens); in [9]; in experiment [12]) was “inactive” each time.
For `O=C1OC(=O)c2cc(-c3ccc4c(c3)C(=O)OC4=O)ccc21`, the Potency entry in experiment [1], in experiment [2], in experiment [3], in experiment [4], in experiment [6] and in experiment [7] was “inactive” throughout. Also, the Potency result (in experiment [8]; in experiment [13]; in the experiment with Aromatase (Homo sapiens); in experiment [9]; in [10]; in [11]) was “inactive” in each case. Also, the Potency result in experiment [12], in experiment [14], in [15] and in [16] was “inactive” each time.
For `CC[C@@H](C(=O)[C@@H](C)[C@@H](O)[C@H](C)CCc1ccc(C)c(O)c1C(=O)O)[C@H]1O[C@](CC)([C@H]2CC[C@](O)(CC)[C@H](C)O2)C[C@@H]1C`, the Potency in experiment [1] is 3.35 µM (active); in experiment [2], 1.33 µM (active); in experiment [5], 19 µM (active); in [11] it was 29.8 µM (active). The Potency entry (in [3]; in experiment [6]; in [7]; in the experiment with Aromatase (Homo sapiens); in [10]; in experiment [12]) was “inactive” each time.
With `CCCOC(=O)c1ccccc1O`, the Potency result in [1], in experiment [2], in [3], in experiment [4], in experiment [5] and in [6] was “inactive” in each case. In addition, the Potency result (in experiment [7]; in [8]; in the experiment with Aromatase (Homo sapiens); in experiment [9]; in [10]; in experiment [11]) was “inactive” throughout.
Take `Nc1nc(/C(=C/CC(=O)O)C(=O)N[C@@H]2C(=O)N3C(C(=O)O)=CCS[C@H]23)cs1`: the Potency result in experiment [1], in [2], in experiment [3], in experiment [4], in experiment [5] and in experiment [6] was “inactive” in each case. Further, the Potency entry (in experiment [7]; in [8]; in experiment [13]; in the experiment with Aromatase (Homo sapiens); in experiment [9]; in experiment [11]) was “inactive” in each case. In addition, the Potency entry in [12] is “inactive”.
As to `CCOc1ccc([N+](=O)[O-])cc1`, the Potency was 31.1 µM (active) in [1]; 31.1 µM (active) in experiment [2]; 55.8 µM [inconclusive] (active) in experiment [4]; 6.26 µM [inconclusive] (active) in [6]; 1.96 µM (active) in [7]; 27.7 µM (active) with Aromatase (Homo sapiens). Moreover, the Potency was 55.3 µM (active) in experiment [9] and 44.3 µM (active) in experiment [17]. Moreover, the Potency result in experiment [3], in experiment [10] and in [11] was “inactive” throughout.
Consider `Cc1c(N)nc([C@H](CC(N)=O)NC[C@H](N)C(N)=O)nc1C(=O)N[C@H](C(=O)N[C@H](C)[C@@H](O)[C@H](C)C(=O)N[C@H](C(=O)NCCc1nc(-c2nc(C(=O)NCCCCN=C(N)N)cs2)cs1)[C@@H](C)O)[C@@H](O[C@@H]1O[C@@H](CO)[C@@H](O)[C@H](O)[C@@H]1O[C@H]1O[C@H](CO)[C@@H](O)[C@H](OC(N)=O)[C@@H]1O)c1cnc[nH]1`, for which the Potency result in [1] is “inactive and 4.22 µM (active)”; in experiment [2], 3.76 µM (active) and 841 nM (active). The Potency entry (in experiment [3]; in [5]; in experiment [6]; in experiment [7]; in experiment [13]; with Aromatase (Homo sapiens)) was “inactive” throughout. Further, the Potency result in experiment [9], in experiment [10], in experiment [11] and in experiment [12] was “inactive” in each case.
On to `CC(=O)O[C@H]1C[C@@H]2CC[C@@H]3[C@H](CC[C@@]4(C)[C@H]3C[C@H]([N+]3(C)CCCCC3)[C@@H]4OC(C)=O)[C@@]2(C)C[C@@H]1[N+]1(C)CCCCC1`, for which the Potency result in experiment [1], in experiment [2], in experiment [3], in experiment [4], in [6] and in experiment [7] was “inactive” in each case. Moreover, the Potency entry (in [8]; in experiment [13]; with Aromatase (Homo sapiens); in experiment [9]; in experiment [10]; in experiment [11]) was “inactive” each time. In addition, the Potency entry in [12] was “inactive”.
Take `NC(N)=NCCCCN=C(N)N`: the Potency result (in [1]; in experiment [2]; in [3]; in experiment [5]; in [8]; with Aromatase (Homo sapiens)) was “inactive” in each case. For the same compound, the Potency entry in experiment [9], in [11] and in experiment [12] was “inactive” in each case. Also, the Potency in [6] is 5.35 µM [inconclusive] (active); in experiment [7], 0.473 µM (active).
Regarding `CC(C)c1ccc2sc3ccccc3c(=O)c2c1`, the Potency entry in experiment [1], in experiment [2], in [3], in [5], in experiment [6] and in experiment [13] was “inactive” throughout. Further, the Potency entry (with Aromatase (Homo sapiens); in [9]; in [11]; in experiment [15]; in [16]) was “inactive” each time. Moreover, the Potency in experiment [7] was 6.11 µM (active); in experiment [10], 30.6 µM (active); in experiment [18], 9.69 µM (active).
For `N[C@H](C(=O)O)[C@@H]1CC(Cl)=NO1`, the Potency in experiment [1] is 5.96 µM (active); in experiment [2], 2.98 µM (active). For the same compound, the Potency result in [3], in experiment [5], in experiment [6], in experiment [7], in [8] and in [13] was “inactive” in each case. For the same compound, the Potency entry in experiment [9], in experiment [10], in [11] and in experiment [12] was “inactive” each time.
Regarding `OCCCNc1ccccc1`, the Potency result in [1], in experiment [2], in [3], in experiment [4], in [5] and in experiment [6] was “inactive” throughout. In addition, the Potency entry (in experiment [7]; in [8]; with Aromatase (Homo sapiens); in experiment [9]; in experiment [10]) was “inactive” each time.
With `C[C@H](O)CN(C)C`, the Potency result in [1], in [2], in experiment [3], in [4], in [5] and in experiment [6] was “inactive” each time. The Potency entry (in [8]; in [13]; with Aromatase (Homo sapiens); in experiment [9]; in experiment [11]; in experiment [12]) was “inactive” in each case.
